# Results: the supplement of paper PMC7669877
# ± gives the uncertainty stated by the source.
# Test system: Candidatus Liberibacter solanacearum in potato hairy roots
# Assay: relative CLso titer (% of untreated control); higher = less inhibition of bacterial titer
# Details: 10 µM; 72 h
# Experimental: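 Primary screen of ~220 Spectrum collection (MicroSource) compounds at 10 µM (0.1% DMSO) on Candidatus Liberibacter solanacearum-infected potato hairy roots in multi-well plates (Gamborg B-5 medium, vacuum infiltrated, 21 °C, dark, 72 h). CLso titer was measured by qPCR of 16S rDNA normalised to potato RPL2 (2^-ddCq), pairwise-standardised against untreated controls, averaged over two biological replicates and expressed as % of untreated.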
row,SMILES,relative CLso titer [%]
1,CC(=O)OCC(=O)[C@@]1(O)[C@H](C)C[C@H]2[C@@H]3CCC4=CC(=O)C=C[C@]4(C)[C@@]3(F)[C@@H](O)C[C@@]21C,101 ± 39
2,Oc1ccc(Cl)c2cccnc12,36.8 ± 11
3,O=C(O)Cc1ccccc1Nc1c(Cl)cccc1Cl,151 ± 55
4,C[C@H]1O[C@@H](O[C@H]2[C@@H](O)C[C@H](O[C@H]3[C@@H](O)C[C@H](O[C@H]4CC[C@@]5(C)[C@H](CC[C@@H]6[C@@H]5C[C@@H](O)[C@]5(C)[C@@H](C7=CC(=O)OC7)CC[C@]65O)C4)O[C@@H]3C)O[C@@H]2C)C[C@H](O)[C@@H]1O,86.7 ± 7.9
5,CC1=C(/C=C/C(C)=C/C=C/C(C)=C/CO)C(C)(C)CCC1,195 ± 25
6,C[C@@](Cc1ccc(O)c(O)c1)(NN)C(=O)O,138.8 ± 1.3
7,COc1ccc(NS(=O)(=O)c2ccc(N)cc2)nn1,116.5 ± 0.47
8,C[C@@H]1C[C@H]2[C@@H]3C[C@H](F)C4=CC(=O)C=C[C@]4(C)[C@@]3(F)[C@@H](O)C[C@]2(C)[C@@]1(OC(=O)c1ccco1)C(=O)SCF,92.9 ± 10
9,C[C@]12CCC(=O)C=C1CC[C@@H]1[C@@H]2[C@@H](O)C[C@@]2(C)[C@H]1CC[C@]2(O)C(=O)CO,94.9 ± 25
10,Nc1ncn([C@@H]2O[C@H](CO)[C@@H](O)[C@H]2O)c(=O)n1,64.8 ± 5.8
11,CN(C)CCOC(c1ccccc1)c1ccccc1.Cn1c(=O)c2[nH]c(Cl)nc2n(C)c1=O,127 ± 74
12,Oc1ncnc2[nH]ncc12,82.5 ± 30
13,Cc1cc(O)cc(C)c1Cl,30.8 ± 2.8
14,CCCCNc1cc(C(=O)O)cc(S(N)(=O)=O)c1Oc1ccccc1,105 ± 14
